For some assays here: Results with a measured potency or affinity are listed apart.
Key:
Parameters in all cases: scale not given: direction of the effect not stated beside the values
[1] = target: Protein translocase subunit SecA (Escherichia coli (strain K12)) (UniProt P10408); test: Assay to Identify E. coli SecA ATPase Inhibitors; format: functional; conditions: 30 µM
[2] = target: T1, Ubiquitin-activating enzyme e1, putative (Leishmania donovani (strain BPK282A1)) (UniProt E9BSI1); test: Leishmania donovani Ubiquitin Activating Enzyme (LdE1); format: functional; conditions: 30 µM
T1 sequence (whole entry): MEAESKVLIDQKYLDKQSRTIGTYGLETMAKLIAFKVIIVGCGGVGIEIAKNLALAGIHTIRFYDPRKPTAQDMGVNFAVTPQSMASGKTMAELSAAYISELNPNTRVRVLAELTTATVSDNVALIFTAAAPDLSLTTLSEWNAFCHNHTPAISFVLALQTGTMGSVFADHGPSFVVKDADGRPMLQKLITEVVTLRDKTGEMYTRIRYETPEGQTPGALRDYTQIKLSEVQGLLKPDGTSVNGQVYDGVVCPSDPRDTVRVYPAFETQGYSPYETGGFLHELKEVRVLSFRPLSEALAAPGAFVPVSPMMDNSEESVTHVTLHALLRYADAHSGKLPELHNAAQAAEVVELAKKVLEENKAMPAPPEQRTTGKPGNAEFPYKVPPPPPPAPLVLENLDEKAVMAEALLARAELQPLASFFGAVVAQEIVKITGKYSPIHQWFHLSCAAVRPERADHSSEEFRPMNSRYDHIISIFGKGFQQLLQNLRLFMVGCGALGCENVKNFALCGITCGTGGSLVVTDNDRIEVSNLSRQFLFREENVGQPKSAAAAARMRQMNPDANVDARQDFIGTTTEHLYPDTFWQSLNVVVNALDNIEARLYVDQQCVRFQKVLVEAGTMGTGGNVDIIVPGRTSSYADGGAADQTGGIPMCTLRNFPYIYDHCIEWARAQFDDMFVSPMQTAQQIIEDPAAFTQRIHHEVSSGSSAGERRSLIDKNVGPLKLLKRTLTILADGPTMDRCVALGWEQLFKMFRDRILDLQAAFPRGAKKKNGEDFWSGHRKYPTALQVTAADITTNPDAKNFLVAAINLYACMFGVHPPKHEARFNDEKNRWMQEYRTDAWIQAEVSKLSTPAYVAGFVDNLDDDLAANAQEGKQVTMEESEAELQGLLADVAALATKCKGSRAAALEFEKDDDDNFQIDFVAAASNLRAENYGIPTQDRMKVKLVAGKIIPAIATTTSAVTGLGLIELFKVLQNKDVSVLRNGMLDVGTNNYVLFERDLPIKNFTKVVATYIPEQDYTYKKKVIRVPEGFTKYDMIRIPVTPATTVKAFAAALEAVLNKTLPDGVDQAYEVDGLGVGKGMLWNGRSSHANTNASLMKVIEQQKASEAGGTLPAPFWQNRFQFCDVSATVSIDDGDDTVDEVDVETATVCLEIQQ

[3] = target: AMP-activated protein kinase, AMPK (Homo sapiens) (UniProt P54646+O43741+P54619+Q9UGJ0+Q9Y478+Q13131+Q9UGI9); test: AMP-dependent Kinase enzyme assay. An in vitro enzyme assay that detects ADP turnover that is directly proportional to AMPK activity. This uses naive AMPK that is activated during the assay with MK-8722; format: functional; conditions: 30 µM
[4] = target: Sialic acid-binding Ig-like lectin 9 (Homo sapiens) (UniProt Q9Y336); test: Hs-Siglec9 ALPHAscreen SOP 20170721; conditions: 10 µM
[5] = tested on: Trypanosoma cruzi; test: Trypanosoma cruzi phosphomannomutase and mannose-1-phosphate guanylyltransferase assay; format: functional; conditions: 10 µM
[6] = target: T2, Arginase-2, mitochondrial (Homo sapiens) (UniProt P78540); test: in vitro enzyme assay to detect the production of urea directly proportional to the activity of Arginase II; format: functional; conditions: 33.3 µM; also: in the data most compounds retested in dose-response had high values
T2 sequence (whole entry): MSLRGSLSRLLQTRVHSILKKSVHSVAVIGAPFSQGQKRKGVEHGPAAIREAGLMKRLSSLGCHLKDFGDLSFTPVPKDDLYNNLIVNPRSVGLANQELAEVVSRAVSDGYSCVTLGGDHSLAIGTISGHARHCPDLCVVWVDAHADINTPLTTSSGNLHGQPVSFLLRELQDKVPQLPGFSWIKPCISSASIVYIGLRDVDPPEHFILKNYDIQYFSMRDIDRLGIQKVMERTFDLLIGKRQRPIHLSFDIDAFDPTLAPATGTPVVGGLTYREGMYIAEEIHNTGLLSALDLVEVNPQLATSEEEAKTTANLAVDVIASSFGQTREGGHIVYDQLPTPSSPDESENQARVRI

[7] = target: T3, Proteasome subunit beta (Trypanosoma cruzi) (UniProt O96673); test: Trypanosoma cruzi proteasome chymotrypsin-like activity (TcProtChymo) assay.; also: in the data most compounds retested in dose-response had high values; format: functional; conditions: 9.37 µM
T3 sequence (whole entry): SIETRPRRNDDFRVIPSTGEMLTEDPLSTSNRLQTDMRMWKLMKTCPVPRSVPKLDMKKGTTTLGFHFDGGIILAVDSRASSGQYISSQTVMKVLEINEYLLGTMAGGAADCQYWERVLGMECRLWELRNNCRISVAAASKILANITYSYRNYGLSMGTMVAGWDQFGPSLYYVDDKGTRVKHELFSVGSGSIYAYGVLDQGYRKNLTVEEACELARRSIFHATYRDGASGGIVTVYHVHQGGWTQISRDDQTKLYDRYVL

[8] = species on record: Homo sapiens; test: To identify inhibition of the IFN signalling (Jak-Stat) pathway via expression of an eGFP reporter gene under the control of an IFN-stimulated response element (ISRE) containing MxA promoter.; format: functional; conditions: 30 µM
[9] = target: T4, Tyrosyl-tRNA synthetase, putative (Trypanosoma cruzi (strain CL Brener)) (UniProt Q4DSP6); test: Trypanosoma cruzi tyrosyl tRNA synthetase (TcYRS) _High Tyrosine SOP; format: functional; conditions: 30 µM; also: in the data most compounds retested in dose-response had high values
T4 sequence (whole entry): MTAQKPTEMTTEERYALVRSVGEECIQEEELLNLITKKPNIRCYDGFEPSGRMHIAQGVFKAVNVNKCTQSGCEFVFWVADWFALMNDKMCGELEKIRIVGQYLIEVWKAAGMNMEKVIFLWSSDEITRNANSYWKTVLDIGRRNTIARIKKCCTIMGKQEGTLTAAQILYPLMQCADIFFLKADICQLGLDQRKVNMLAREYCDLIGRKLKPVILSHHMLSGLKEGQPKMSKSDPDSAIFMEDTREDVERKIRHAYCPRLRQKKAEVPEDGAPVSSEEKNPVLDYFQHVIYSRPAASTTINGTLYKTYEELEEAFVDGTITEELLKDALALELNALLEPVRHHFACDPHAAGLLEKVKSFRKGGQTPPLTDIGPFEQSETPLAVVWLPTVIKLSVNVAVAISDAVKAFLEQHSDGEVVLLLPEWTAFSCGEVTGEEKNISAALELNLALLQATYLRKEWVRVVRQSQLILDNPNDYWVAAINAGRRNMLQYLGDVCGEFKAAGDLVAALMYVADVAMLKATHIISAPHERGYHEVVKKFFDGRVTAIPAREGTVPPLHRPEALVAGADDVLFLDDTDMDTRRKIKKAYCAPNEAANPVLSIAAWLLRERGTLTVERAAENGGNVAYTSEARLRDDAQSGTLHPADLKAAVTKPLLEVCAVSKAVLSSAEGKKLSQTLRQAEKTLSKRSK

[10] = target: T4, Tyrosyl-tRNA synthetase, putative (Trypanosoma cruzi (strain CL Brener)); test: Trypanosoma cruzi tyrosyl tRNA synthetase (TcYRS) SOP; format: functional; conditions: 30 µM
[11] = target: Chromo domain-containing protein 1 (Saccharomyces cerevisiae (strain ATCC 204508 / S288c) (Baker's yeast)) (UniProt P32657); test: ScCHD-1 Enzyme Inhibition Assay; format: functional; conditions: 30 µM; also: in the data most compounds retested in dose-response had high values
Chain of Chromo domain-containing protein 1 (Saccharomyces cerevisiae (strain ATCC 204508 / S288c) (Baker's yeast)) (P32657 whole entry, the tested form may be a part): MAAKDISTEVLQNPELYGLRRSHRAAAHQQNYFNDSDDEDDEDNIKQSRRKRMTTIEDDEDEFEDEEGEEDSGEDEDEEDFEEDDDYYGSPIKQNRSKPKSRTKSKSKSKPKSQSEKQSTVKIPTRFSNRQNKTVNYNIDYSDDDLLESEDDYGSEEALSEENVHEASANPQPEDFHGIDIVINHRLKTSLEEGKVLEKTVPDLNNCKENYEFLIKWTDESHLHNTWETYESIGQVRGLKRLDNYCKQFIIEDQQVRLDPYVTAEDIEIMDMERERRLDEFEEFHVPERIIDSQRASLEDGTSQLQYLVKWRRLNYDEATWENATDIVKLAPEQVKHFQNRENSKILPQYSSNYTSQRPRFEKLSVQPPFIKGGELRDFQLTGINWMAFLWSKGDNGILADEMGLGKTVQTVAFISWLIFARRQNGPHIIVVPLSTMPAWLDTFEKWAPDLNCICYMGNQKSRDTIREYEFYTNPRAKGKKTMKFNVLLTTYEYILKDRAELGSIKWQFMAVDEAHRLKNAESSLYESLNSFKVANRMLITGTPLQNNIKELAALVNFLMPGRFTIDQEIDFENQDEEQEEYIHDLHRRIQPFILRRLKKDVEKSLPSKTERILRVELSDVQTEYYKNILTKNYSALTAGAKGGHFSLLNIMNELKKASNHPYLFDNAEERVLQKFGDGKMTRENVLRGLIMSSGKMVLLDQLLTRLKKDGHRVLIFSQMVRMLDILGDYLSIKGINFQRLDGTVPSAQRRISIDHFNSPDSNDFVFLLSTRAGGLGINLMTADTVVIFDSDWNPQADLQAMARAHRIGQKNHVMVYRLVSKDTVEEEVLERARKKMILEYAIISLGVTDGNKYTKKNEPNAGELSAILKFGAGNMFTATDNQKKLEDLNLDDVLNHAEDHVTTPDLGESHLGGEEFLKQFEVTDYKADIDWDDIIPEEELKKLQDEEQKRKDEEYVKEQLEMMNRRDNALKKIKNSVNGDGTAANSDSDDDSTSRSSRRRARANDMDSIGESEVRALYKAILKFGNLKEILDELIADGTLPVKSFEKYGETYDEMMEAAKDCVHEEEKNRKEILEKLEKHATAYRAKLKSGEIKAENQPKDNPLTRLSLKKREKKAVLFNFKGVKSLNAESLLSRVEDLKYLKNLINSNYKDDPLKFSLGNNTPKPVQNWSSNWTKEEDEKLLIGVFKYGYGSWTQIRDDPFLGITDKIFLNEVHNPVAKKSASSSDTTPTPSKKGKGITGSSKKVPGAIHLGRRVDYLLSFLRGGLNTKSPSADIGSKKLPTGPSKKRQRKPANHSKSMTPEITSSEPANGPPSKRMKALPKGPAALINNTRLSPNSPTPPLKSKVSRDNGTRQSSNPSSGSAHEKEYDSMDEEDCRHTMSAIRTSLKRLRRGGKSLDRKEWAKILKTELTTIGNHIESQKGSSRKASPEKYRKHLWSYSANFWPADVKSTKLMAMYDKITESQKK

Chain of Sialic acid-binding Ig-like lectin 9 (Homo sapiens) (Q9Y336 whole entry): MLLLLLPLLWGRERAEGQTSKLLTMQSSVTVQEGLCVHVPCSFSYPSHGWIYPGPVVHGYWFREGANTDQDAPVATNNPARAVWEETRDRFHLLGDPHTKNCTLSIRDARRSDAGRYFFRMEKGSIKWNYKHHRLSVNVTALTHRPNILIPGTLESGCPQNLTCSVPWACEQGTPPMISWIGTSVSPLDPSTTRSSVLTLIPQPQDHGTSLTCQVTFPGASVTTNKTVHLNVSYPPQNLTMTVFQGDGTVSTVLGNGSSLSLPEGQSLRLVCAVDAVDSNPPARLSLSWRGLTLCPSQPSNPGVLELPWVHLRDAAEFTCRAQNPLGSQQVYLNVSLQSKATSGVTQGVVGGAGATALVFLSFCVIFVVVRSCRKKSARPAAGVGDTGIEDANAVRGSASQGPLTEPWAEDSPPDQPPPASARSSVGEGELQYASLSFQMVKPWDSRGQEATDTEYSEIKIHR
Chain of Protein translocase subunit SecA (Escherichia coli (strain K12)) (P10408 whole entry): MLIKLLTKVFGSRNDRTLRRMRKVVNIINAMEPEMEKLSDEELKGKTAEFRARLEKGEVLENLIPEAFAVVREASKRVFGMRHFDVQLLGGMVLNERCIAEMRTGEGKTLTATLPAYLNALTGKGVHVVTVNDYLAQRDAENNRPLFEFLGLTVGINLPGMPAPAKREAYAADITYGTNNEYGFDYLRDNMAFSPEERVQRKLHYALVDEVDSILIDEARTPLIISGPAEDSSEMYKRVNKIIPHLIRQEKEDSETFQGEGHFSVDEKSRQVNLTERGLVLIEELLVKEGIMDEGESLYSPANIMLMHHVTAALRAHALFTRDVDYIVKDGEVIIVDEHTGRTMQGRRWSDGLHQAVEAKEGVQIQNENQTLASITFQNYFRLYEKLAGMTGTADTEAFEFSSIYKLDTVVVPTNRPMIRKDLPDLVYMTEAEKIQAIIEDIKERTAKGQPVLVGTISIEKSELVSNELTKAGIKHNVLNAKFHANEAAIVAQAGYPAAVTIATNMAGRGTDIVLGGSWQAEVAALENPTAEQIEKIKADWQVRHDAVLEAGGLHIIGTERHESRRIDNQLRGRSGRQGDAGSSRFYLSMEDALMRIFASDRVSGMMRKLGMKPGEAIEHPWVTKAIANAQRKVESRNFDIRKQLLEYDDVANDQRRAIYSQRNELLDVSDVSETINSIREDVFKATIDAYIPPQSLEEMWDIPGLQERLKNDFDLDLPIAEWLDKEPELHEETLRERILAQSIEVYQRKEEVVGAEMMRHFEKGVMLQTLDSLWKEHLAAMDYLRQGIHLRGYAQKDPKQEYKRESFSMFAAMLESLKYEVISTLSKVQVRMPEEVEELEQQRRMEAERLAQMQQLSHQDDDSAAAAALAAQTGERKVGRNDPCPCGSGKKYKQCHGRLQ

SMILES	Percent Effect [1] [%]	Percent Effect [2] [%]	Percent Effect [3] [%]	Percent Effect [4] [%]	Percent Effect [5] [%]	Percent Effect [6] [%]	Percent Effect [7] [%]	Percent Effect [8] [%]	Percent Effect [9] [%]	Percent Effect [10] [%]	Percent Effect [11] [%]
COc1ccc(CNC(=O)NC(C)Cn2cccn2)cc1O (configuration not stated)	-1.61	5.2	-4.12	3.12	2.64	-1.47	3.15	25.9	3.81	11.8	-15.6
Cc1cnn(C2CCCN(C(=O)c3cn4cccnc4n3)C2)c1 (configuration not stated)	-4.17	8.11	-11.5	17.1	1.04	-6.01	1.62	7.34	7.39	16.1	-12.7
CN(CC(F)(F)F)C(=O)C1CSCN1C(=O)OC(C)(C)C (configuration not stated)	-2.64	2.74	-4.74	-3.23	-3.33	2.27	11.9	2.3	1.07	7.5	-1.01
Cc1nc(C)c(C(=O)N2CCCC2c2nnc3n2CCCCC3)s1 (configuration not stated)	-2.68	13.5	-4.05	1.58	0.586	5.42	14.3	3.62	11.9	11	-0.436
COc1ccc(NC(C)=O)c(N2CCN(C(C)=O)CC2)n1	-3.73	-2.7	-14.1	-3.66	-3.32	0	7.35	-1.36	7.92	8.54	15.3
CCCNC(=O)CNc1cc(C(=O)N2CCSCC2)ccc1C	-4.74	5.48	-4.24	9.22	8.73	-4.39	7.28	2.79	5.21	11.1	-9.2
COc1ccc(Br)c(C(=O)NCC2CCN(C(=O)c3ccoc3)CC2)c1	-6.69	5.48	7.36	-0.134	0.783	3.18	12.4	7.16	5.38	17.5	-6.16
NC(=O)C1CCCN(Cc2c(-c3ccco3)[nH]c3ncccc23)C1 (configuration not stated)	-1.81	12.2	-2.48	1.48	-3.16	1.16	9.83	23.8	7.53	14.3	-8.85
CCOc1ccnc(N2CCN(C(=O)c3cn[nH]c3CC)CC2)n1	-3.25	15.2	-3.34	7.76	0.472	-0.38	-1.23	18.9	7.39	24.1	-4.33
Cc1n[nH]c(C(=O)NCc2ccnc(OCC(F)(F)F)c2)c1Br	-4.7	23.7	-2.47	1.14	8.08	-0.383	18.4	5.22	6.37	24.4	-11.1
O=C(NCCOc1cccc(Cl)c1)C1CC(=O)N(CC2CC2)C1 (configuration not stated)	-3.05	26.3	6.34	-5.8	6.82	4.32	13.3	-1.81	4.43	25.9	-10.9
COc1ccccc1OCc1cc(C(=O)N2CC(O)C2)n[nH]1	-4.46	4.17	141	-2.11	-0.875	3.09	6.49	1.4	4.21	10.3	-1.24
Cc1noc(C)c1CCC(=O)NC(C)c1nnc2n1CCC2 (configuration not stated)	-2.15	16.2	5.84	17.7	6.35	5.71	5.24	3.14	2.15	13.6	-4.65
Cn1cnnc1C1CCCN(C(=O)c2ccccc2Cl)C1 (configuration not stated)	-3.26	18.2	-0.796	-3.37	1.67	0.632	5.74	6.09	11.4	25.9	-17.8
CCCn1nccc1C(=O)N1CCCN(CCCc2ccccc2)CC1	-5.36	11	-4.71	8.5	7.14	-4.79	16.2	4.05	7.29	8.64	-1.42
COc1ccc(COCC(O)CNC(=O)c2cnc(C)cn2)cc1 (configuration not stated)	-3.92	-8.86	0.227	0.611	0.308	-1.94	10.1	7.75	4.17	10.1	-25.8
CC1CCN(c2ncc3c(n2)CN(c2ccc4c(c2)OCO4)C3=O)CC1	-4.8	7.79	-3.15	7.77	0.492	-9.65	14.1	-2.83	5.38	11.1	1.03
O=C(CC1CCCC1)NCCn1ccc(-c2ccccn2)n1	-2.17	2.6	9.65	12	-3.85	0.645	-2.09	-8.59	2.12	6.41	-2.03
CCC(C)NC(=O)c1ccccc1-n1cnnn1 (configuration not stated)	-6.55	5.33	0.166	2.83	-0.292	5.21	12.2	3.8	9.29	16.1	-6.11
Cn1ccc(CN2CCC(OCCc3ccccc3)CC2)cc1=O	-2.81	0	-1.45	-0.922	-4.87	4.98	-5.41	29.9	0.971	0	1.89
Cc1cnn(CC2CCCN2Cc2nnc(Cc3ccccc3)o2)c1 (configuration not stated)	-4.98	10.8	-8.22	-3.85	-9.15	6.81	3.96	19.9	4.43	3.7	-4.25
CC(C)c1nc(CN(C)C2CCN(Cc3nc(C4CC4)no3)C2)no1 (configuration not stated)	4.92	11	-9.72	4.44	-8.42	1.36	18.8	22.3	3.23	10	-6.06
